# Bioassay records: PubChem BioAssay, National Center for Advancing Translational Sciences (NCATS)
# A selection: hits, their analogues and other compounds. The true share with any hit is near 4.6%.
# TRHR ag = TRH receptor (human) agonism | 0.18% of 360,000 active | TRHR cells, calcium flux fluo-8, FDSS agonist mode | activation, % at 2 µM; further: 0% is about no effect
# Target sequence (P34981 whole entry, looked up): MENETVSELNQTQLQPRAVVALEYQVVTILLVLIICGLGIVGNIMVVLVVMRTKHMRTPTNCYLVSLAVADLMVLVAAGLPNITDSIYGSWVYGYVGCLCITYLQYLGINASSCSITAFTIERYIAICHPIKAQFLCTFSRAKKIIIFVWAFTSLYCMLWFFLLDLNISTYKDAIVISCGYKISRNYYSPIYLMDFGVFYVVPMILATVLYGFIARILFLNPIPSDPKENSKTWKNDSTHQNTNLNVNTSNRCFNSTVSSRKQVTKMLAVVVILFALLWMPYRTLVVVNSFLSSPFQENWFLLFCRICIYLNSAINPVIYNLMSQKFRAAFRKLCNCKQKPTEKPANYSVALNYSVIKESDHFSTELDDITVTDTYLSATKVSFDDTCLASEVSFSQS
#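 Read-out: compound-evoked intracellular calcium rise in TRHR cells, fluo-8 dye, kinetic FDSS fluorescence at 1 s/cycle following a 10-cycle baseline. Cells cultured overnight before dye loading (30 min–1.5 h, RT).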
# TRHR enhancer = TRH receptor (human) allosteric enhancement. TRHR cells, fluo-8 calcium fluorescence, EC20 TRH enhancement. enhancement, % at 2 µM. 0.66% of 360,000 active. AID 493056; in the data active means enhancement above about 30%; further: 0% is about no effect
#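 TRHR-expressing cells loaded with fluo-8 calcium dye were read kinetically (ex 480/em 530) during compound addition, then stimulated with an EC20 of TRH (10 nM final). Enhancement of the Gq-mediated intracellular calcium response was scored.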
# D1 antagonist = human D1 dopamine receptor antagonism; P21728; HEK293 TREx D1 cells, calcium flux, dopamine EC80; active compounds read low; 3.2% of 360,000 active; activity change, negative = inhibition, % at 10 µM; in the data active means activity change below about -30%; further: on the % scale 0 is the no-effect control and ±100 the full control effect
#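 Using tetracycline-induced force-coupled D1 Hek293 cells and a calcium dye, signals were followed for 180 s after compound, then for 180 s after EC80 dopamine, to detect inhibitors.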
# D1 PAM = potentiators of human D1 dopamine receptor. 0.036% of 360,000 active. AID 504651. potentiation, % at 10 µM. P21728. HEK293 TREx D1 cells, calcium flux, dopamine EC20 potentiation; in the data active means potentiation above about 30%; further: 0% is about no effect
# D1 ag = human D1 receptor agonism; P21728; HEK293 T-REx D1 cells, calcium flux, agonist mode; activation, % at 2 µM; 1% of 360,000 active; further: 0% is about no effect
#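 Agonism was scored from calcium flux recorded over 180 s (1 read/s) after pintool compound addition, following a 10-cycle baseline. Cells were inducible force-coupled HEK293 TREx D1, plated overnight at 30 C and loaded with no-wash calcium dye.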
# The depositor's hits bear a star; ! = not confirmed by another sample. Unless noted, no stated cut-off is given here; in the data, active means activation above about 30%; inactive means the rest.
SMILES,TRHR ag,TRHR enhancer,D1 antagonist,D1 PAM,D1 ag
CCN1C(=O)/C(=C/C=C2/Sc3ccccc3N2CCO)SC1=S,8,8,7,2,32*
O=C(CN1C(=O)c2cccc3cccc1c23)Nc1cccc(F)c1,0,-5,-15,-2,0
CCOC(=O)CC(NC(=O)c1ccco1)c1ccc(OC)cc1 (stereo not given),0,-2,-3,0,-1
CCOC(=O)c1c(C)[nH]c(C)c1S(=O)(=O)N1CCN(c2cccc(C(F)(F)F)c2)CC1,2,11,4,-2,1
CC1(c2ccc(OC(F)F)cc2)NC(=O)N(/N=C/c2c(O)ccc3ccccc23)C1=O (stereo not given),4,-1,29,-1,32*
COc1ccccc1CNC(=O)c1cc(S(=O)(=O)N2CCCC(C)C2)cn1C (stereo not given),-1,38*,-17,-1,2
CC(C)Cn1c(/C=C/c2ccccc2)nc2ccccc21,-1,-1,8,-3,6
CC(=O)N1CCc2cc(S(=O)(=O)NC(Cc3ccccc3)C(=O)Nc3cccc(C)c3)ccc21 (stereo not given),-1,6,-38*,-2,2
COc1cccc(-c2nc3ccccc3s2)c1O,1,0,-3,-2,3
COc1cc2[nH]c(Cl)c([N+](=O)[O-])c2cc1OC,1,13,-31*,-8,1
NC(=S)N/N=C/c1ncc(C(F)(F)F)cc1Cl,11,10,3,-2,31*
CN(C(=O)c1ccc(Oc2ccc([N+](=O)[O-])cc2)cc1)C1CCCCC1,0,-14,-35*,-3,11
O=C1c2ccccc2C(=O)N1CSc1nnnn1-c1ccccc1,0,-11,1,-2,3
COc1cc(C(=O)Oc2ccccc2)ccc1OCc1c(C)noc1C,1,5,-37*,-9,5
CCOC(=O)N1CCN(C(=O)c2c[nH]c3ccc(S(=O)(=O)N(C)c4ccc(F)cc4)cc3c2=O)CC1,0,0,1,-4,-1
Cc1ccc(S(=O)(=O)N2CCN(C(=O)COC(=O)/C=C/c3ccc(F)cc3)CC2)c(C)c1,0,-6,-38*,-2,7
CCOc1ccc(Cn2ccnc2CCl)cc1[N+](=O)[O-],0,3,1,5,3
O=C(Cc1cccc(C(F)(F)F)c1)Nc1cccc(S(=O)(=O)N2CCCC2)c1,-1,-5,-41*,-10,11
CN(C)CCNC(=O)c1cc2c(s1)-c1ccc(Cl)cc1SC2,5,-10,-48*,-9,16
O=C(NCc1cccc(Cl)c1)C1CCC(=O)N(CCN2CCOCC2)C1 (stereo not given),0,2,-5,-1,5
Cc1oc2cc(O)ccc2c(=O)c1Oc1ccc2ccccc2c1,0,-5,-37*,-1,5
Cc1cccc(OCC(=O)Nc2cc(Cl)ccc2-n2cncn2)c1C,1,21,-19,-5,2
O=C(O)Cc1nnc(-c2cc3ccccc3[nH]2)s1,1,1,-37*,9,0
COc1ccc(N/C=C/c2nc(SC)nnc2C)cc1,9,-1,1,-1,22
COc1ccccc1C(C)NS(=O)(=O)c1cccs1 (stereo not given),0,-7,-9,-3,0
CCOC(=O)C1(Cc2cccc(OC)c2)CCCN(S(=O)(=O)CC)C1 (stereo not given),0,-5,-7,-5,0
CC(C)(C)c1ccc(/C=N/N2C(=O)CSC2=S)cc1,2,5,11,-6,3
NC(=O)NC(Cc1ccccc1)C(=O)Nc1ccc(S(N)(=O)=O)cc1 (stereo not given),1,7,-76*,-1,0
COc1cccc(-c2nc(=S)c3c(n2CCCO)CCCC3)c1,0,-5,-7,-3,1
CN(C)CC(C)(C)CNS(=O)(=O)CC12CCC(CC1=O)C2(C)C (stereo not given),1,3,-75*,0,-1
